Assay results published in PubChem BioAssay (NCI).
This is part of a sample that, as a whole, favours compounds with a hit. Of some 83,000 tested, about 20% had one in any assay.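 How to read the values: 0–100, growth inhibition (40 = 60% inhibited); 0, no net growth; -100 to 0, cell death (-40 = 40% of starting cells died; -100 = all dead).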 Unmarked numbers belong to inactive results. The source made the active and inactive calls. Rule for the calls: active = growth percent below 10; inactive = the rest.

Experiments:
Assay in all cases: NCI-60 one-dose screen, 48 h (100 = growth as untreated, 0 = no growth, -100 = all killed)
[1] = test system: BT-549 breast; settings: 10 µM unless noted
[2] = test system: MDA-MB-435 melanoma; settings: 10 µM unless noted
[3] = test system: SW-620 colon; settings: 10 µM unless noted
[4] = test system: MCF7 breast; settings: 10 µM
[5] = test system: HCT-116 colon; settings: 10 µM unless noted
[6] = test system: HCC-2998 colon; settings: 10 µM unless noted
[7] = test system: KM12 colon; settings: 10 µM unless noted

Structure (SMILES) | growth [1] | growth [2] | growth [3] | growth [4] | growth [5] | growth [6] | growth [7]
Oc1c(CN2CCN(c3ccccc3F)CC2)cc(Br)c2cccnc12 | -53.8% (active) | -48.3% (active) | -13.5% (active) | 9.33% (active) | -36.4% (active) | 30.7% | 0.135% (active)
Nc1nc(-c2ccccc2Br)nn1-c1nc2ccccc2s1 | 100% | 95% | 104% | 78.4% | 103% | 110% | 101%
Nc1ccc(-c2nc3cc(Oc4ccc(Oc5ccc6[nH]c(-c7ccc(N)cc7)nc6c5)cc4)ccc3[nH]2)cc1 | 105% | 109% | 98.4% | 85.1% | 97% | 106% | 104%
COC(=O)/C(CCC=C(C)C)=C1\[C@@H](OC(C)=O)C[C@@]2(C)[C@H]1CC(=O)N[C@H]1[C@@]3(C)CCNC(=O)[C@@H](C)[C@@H]3CC[C@@]12C | 107% | 105% | 103% | 93% | 101% | 103% | 102%
Clc1ccc(Oc2ccc(Nc3ncnc4onc(-c5ccccc5)c34)cc2)c(Cl)c1 | 90.2% | 103% | 99.5% | 80.6% | 85.4% | 103% | 103%
O=C(CN1C=NC2C(N3CCOCC3)=NC=NC21)c1cccc2ccccc12 (stereo not drawn) | 109% | 99.3% | 96% | 89.3% | 102% | 120% | 102%
Nc1nonc1-n1nncc1-c1cccnc1 | 105% | 102% | 111% | 93.4% | 106% | 112% | 105%
CN1CCN(Cc2ccc(C(=O)Nc3cncc(C#Cc4cnc(N)c5ccccc45)c3)cc2C(F)(F)F)CC1 | 72% | -89.2% (active) | -66.3% (active) | -68.3% (active) | -84.5% (active) | -52.6% (active) | -70.4% (active)
OC(c1ccccc1)c1nnc(SCc2ccccc2)n1Cc1ccccc1 (stereo not drawn) | 88.4% | 97.8% | 105% | 92.9% | 92.2% | 111% | 108%
CN(C)CCNc1cc(-c2ccccc2)nc2ccccc12 | -77.8% (active) | -55.1% (active) | -79.8% (active) | -24.6% (active) | -71.4% (active) | -81.4% (active) | -23.8% (active)
O=C(N/N=C/c1ccccc1O)C(=O)Nc1ccc(F)cc1 | 59.3% | 59.3% | 44.5% | 20.9% | 37.6% | 38.8% | 42.3%
COC(=O)c1ccc(NC(=O)CSc2nc3ccccc3c(=O)n2-c2ccccc2)cc1 | 94.4% | 104% | 105% | 106% | 97.7% | 98.8% | 99.8%
COc1cc(C(=O)Nc2ccc(-c3nc4ccccc4[nH]3)cc2)cc(OC)c1OC | 60.6% | -25.2% (active) | 14.7% | 11.6% | 24.1% | 57.6% | 33.8%
CCCCCCc1cc2cc(-c3csc(/C=C/c4ccccc4)n3)c(=O)oc2cc1O | 41.4% | -72.2% (active) | 1.96% (active) | 8.1% (active) | 12% | -25.1% (active) | 15.8%
O=C(Nc1ccc(-c2nc3cc4ccccc4cc3[nH]2)cc1)c1cccc(Br)c1 | 47.9% | 30% | 26.9% | 27.5% | 64.6% | 33.1% | 39.8%
CCOC(=O)c1ccc2[nH]c(-c3ccccc3)cc(=O)c2c1 | 103% | 107% | 103% | 99.8% | 99.4% | 112% | 105%
Clc1ccc(Nc2scc3[n+]2CCC3)cc1 | 99.2% | 97.7% | 96.9% | 89.6% | 96.2% | 104% | 97.8%

Structure (SMILES) | growth [1] | growth [2] | growth [3] | growth [4] | growth [5] | growth [6] | growth [7]
CCOC(=O)c1cc2c(n1Cc1cc(OC)cc(OC)c1)-c1oncc1CCC2 | 25.2% | -24.9% (active) | 24.7% | 12.5% | 15.1% | 19.3% | 19.1%
Fc1cccc(COc2ccc(Nc3ncnc4onc(-c5ccccc5)c34)cc2)c1 | 12.8% | -54.7% (active) | 19.8% | 14% | 8.15% (active) | 9.52% (active) | 9.57% (active)
Cn1cc(-c2ccc3ncc(-c4ccc(CC(=O)Nc5cc(C(C)(C)C)no5)cc4)nc3c2)cn1 | 55.4% | 28.8% | 48.3% | 30.2% | 24.4% | 60.2% | 6.86% (active)
CCc1ccc(CNCC(O)c2ccccc2)cc1 (stereo not drawn) | 90.1% | 69.9% | 89.6% | 29.8% | 47.8% | 38.5% | 72.5%
OCCNc1nc(Nc2ccc(C3=NN(c4cc(Cl)cc(Cl)c4)C(c4ccc(C(F)(F)F)cc4)C3)cc2)nc(N2CCOCC2)n1 (stereo not drawn) | 99.3% | 66.5% | 94% | 30.1% | 66.8% | 76.3% | 68.6%
COc1cc(/C=C2\CN(C)C/C(=C\c3cc(CN4CCCC4)c(O)c(OC)c3)C2=O)cc(CN2CCCC2)c1O | 94.1% | 67.6% | 54.5% | 26.3% | 40.4% | 96% | 48.3%
CC(=O)c1ccc2oc(=O)n(Cc3ccc(C#N)cc3)c(=O)c2c1 | 102% | 99.3% | 100% | 98.9% | 110% | 102% | 102%
Cn1c(/C=C(\C#N)c2ccccc2)nc2c(N3CCOCC3)nc(Cl)nc21 | -77.2% (active) | -84.7% (active) | -74.2% (active) | -57.7% (active) | -78.1% (active) | -17.2% (active) | -53% (active)
COc1ccc(CCN2C(=O)CCSC2=S)cc1 | 96.3% | 4.04% (active) | 21.9% | 16.2% | 17.1% | 106% | 0.314% (active)
COc1cccc(C(=O)NC(c2ccc(C)cc2)c2cc(Cl)c3cccnc3c2O)c1 (stereo not drawn) | 12.3% | 19.4% | 14.1% | 17.9% | 19.2% | 7.35% (active) | 20.7%
Cc1nn(-c2nc3ccccc3[nH]2)c2c1C(c1ccc(OCC(N)=O)cc1)CC(=O)N2 (stereo not drawn) | 105% | 98.8% | 88.7% | 96% | 101% | 122% | 109%
COc1ccc(C2Nc3nc(OC)n(C)c(=O)c3N=C3c4ccccc4C(=O)C32)cc1 (stereo not drawn) | 86.3% | 78.5% | 90% | 74.5% | 95.4% | 103% | 75%
O=C(/C=C/c1ccc(Cl)cc1)c1ccc(Nc2nc(NCCO)nc(Nc3ccc(Cl)cc3)n2)cc1 | 68% | 62.2% | 62.6% | -31.3% (active) | -78.9% (active) | 20.2% | 18.7%
O=C(CSc1nc2ccccc2c(=O)n1-c1ccccc1)Nc1ccc(C(=O)/C=C/c2ccc(Cl)cc2)cc1 | 111% | 103% | 99.1% | 85.1% | 102% | 109% | 100%
O=C(NCc1ccco1)C1CN(c2ccc(Cl)cc2)N(c2ccc(Cl)cc2)C1=O (stereo not drawn) | 51.9% | -32.5% (active) | 28.6% | 14.2% | 21.9% | 76.1% | 22.3%
Cc1ccccc1CNC(=O)C1CN(c2ccc(Cl)cc2)N(c2ccc(Cl)cc2)C1=O (stereo not drawn) | 90.6% | 35.9% | 81.9% | 74.1% | 83.8% | 100% | 87.2%
COc1ccccc1CNC(=O)C1c2ccccc2C(=O)N(CC(C)C)C1c1cccs1 (stereo not drawn) | 78.9% | 71% | 78.6% | 66.4% | 59.9% | 48.3% | 32.7%
